Assay outcomes: PubChem BioAssay, several laboratories
This is one part of a sample in which hits are shown more often than they occur.
NRP1-CendR mod: alters CendR peptide binding to human NRP-1 | O14786 | FAM-RPARPAR peptide binding to NRP-1, fluorescence polarization | inhibition, % at 25 µM | 0.85% of 360,000 active;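 active = inhibition or corrected inhibition above about 18%, plus a signal ratio from 0.5 to 1.5, limit read from the data, passing the limit was not always enough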
PglD DTNB: PglD (C. jejuni) enzyme inhibition. purified PglD enzyme, DTNB colorimetric CoA detection. inhibition, % at 12.5 µM. 0.098% of 360,000 active. AID 602405; in the data active = inhibition above about 16%, passing the limit was not always enough; inconclusive = no clear call, values can overlap the other calls
PDI turbidity: inhibitors of human protein disulfide isomerase; P07237; PDI insulin aggregation turbidity, A650, 90 min; inhibition, % at 10 µM; 0.052% of 350,000 active;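 active = mean inhibition across replicates of 30% or more, whatever share of single replicates reach that level; inconclusive = mean inhibition below 30% while every single replicate reaches 30%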
Target sequence (P07237 whole entry, looked up): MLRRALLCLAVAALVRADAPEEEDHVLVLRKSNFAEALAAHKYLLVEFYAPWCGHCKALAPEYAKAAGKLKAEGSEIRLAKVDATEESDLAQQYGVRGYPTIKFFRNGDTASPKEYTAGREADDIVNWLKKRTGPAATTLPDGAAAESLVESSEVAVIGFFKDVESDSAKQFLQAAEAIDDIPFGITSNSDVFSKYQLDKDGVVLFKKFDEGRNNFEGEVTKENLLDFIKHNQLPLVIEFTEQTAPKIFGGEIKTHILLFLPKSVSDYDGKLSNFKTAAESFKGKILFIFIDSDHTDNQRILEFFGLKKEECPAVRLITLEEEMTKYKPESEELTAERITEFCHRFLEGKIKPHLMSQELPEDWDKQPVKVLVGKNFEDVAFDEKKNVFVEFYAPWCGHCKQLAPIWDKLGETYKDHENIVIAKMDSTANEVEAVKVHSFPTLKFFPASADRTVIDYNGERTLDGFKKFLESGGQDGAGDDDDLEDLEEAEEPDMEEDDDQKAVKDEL
ARNT-TACC3 inh: disruptors of human ARNT/TACC3 interaction; AID 623870; 0.66% of 390,000 active; Q9Y6A5; inhibition, % at 9.99 µM; AlphaScreen His-ARNT PAS-B/GST-TACC3 binding, luminescence; TACC3 fragment carries E629A point mutation;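 active = mean inhibition of replicates at least 50% and at least half of replicates each reaching 50%; inconclusive = half or more replicates reach 50% but mean below 50%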;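 also: 0% = complete ARNT plus TACC3 wells and 100% = ARNT alone without TACC3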
ERp5 block: inhibitors of human ERp5 | ERp5 insulin aggregation, absorbance 650 nm, 90 min | inhibition, % at 9.99 µM | 0.05% of 350,000 active | AID 651711;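 active = mean replicate inhibition above about 25%, with every replicate also reaching it, limit read from the data, passing the limit was not always enough; inconclusive = only one of those two criteria met; inactive = neither criterion met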
ALR H2O2 inh: blocks human ALR sulfhydryl oxidase activity; P55789; purified ALR, DTT oxidation, H2O2 HRP-luminol luminescence; 3.8% of 290,000 active; inhibition, % (concentration not given with the values);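 active = mean replicate inhibition above about 79%, with every replicate also reaching it, limit read from the data; inconclusive = only one of the two criteria met; inactive = mean below limit and not every replicate reaching it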
Numbers without * were called inactive; ? = inconclusive; / = no result shown.

SMILES | NRP1-CendR mod | PglD DTNB | PDI turbidity | ARNT-TACC3 inh | ERp5 block | ALR H2O2 inh
CCn1c(-c2csc(C(C)C)c2)n[nH]c1=S | -7 | -3 | 16 | 3 | -2 | 56
COc1ccc(S(=O)(=O)N2C[C@@H](O)COC[C@@H]3O[C@H](CC(=O)N[C@@H]4CCN(Cc5ccccc5)C4)CC[C@H]32)cc1 | / | 2 | / | 7 | 1 | /
CCN(CC)S(=O)(=O)c1ccc(-c2nnc(SCC(=O)N3c4ccccc4CC3C)n2CC)cc1 (stereo unspecified) | 26* | -3 | 2 | -5 | / | -1
COc1ccc(CN(C)C[C@H]2Oc3ccc(NC(=O)Nc4ccc5c(c4)OCO5)cc3C(=O)N([C@H](C)CO)C[C@@H]2C)cc1 | / | 4 | / | 3 | -3 | /
COc1ccc(-c2cnnc(N/N=C/c3ccc(-c4ccc([N+](=O)[O-])cc4)o3)n2)cc1 | 21 | / | 3 | -41 | 8 | /
COC(=O)c1cn(-c2cccc(N)c2)nn1 | / | 0 | / | 4 | 2 | /
O=C(O)/C(=C\c1ccco1)NC(=O)c1ccccc1 | 7 | -1 | -2 | -5 | 5 | 97*
CC(C)NC(=O)Nc1ccc2c(c1)C(=O)N([C@H](C)CO)C[C@H](C)[C@@H](CN(C)Cc1ccc(-c3ccccc3)cc1)O2 | / | 3 | / | -14 | 10 | /
CCn1c(=O)n(CC)c2cc(N3CCCC3)c(NC(=O)c3ccc(F)cc3)cc21 | 9 | 0 | -5 | 1 | -5 | 100*
Cc1ccc(C)c(NC(=O)CCC(=O)N/N=C/c2cc([N+](=O)[O-])ccc2O)c1 | -1 | 1 | -1 | 49* | 3 | 7
COc1cccc(-c2nc(CS(=O)(=O)CC(=O)N3CCN(C4CCCCC4)CC3)c(C)o2)c1 | 10 | 4 | / | -1 | 7 | 99*
CCN(CC)c1ccc(C2C(C(C)=O)C(=O)CC(C)(O)C2C(C)=O)cc1 (stereo unspecified) | 0 | 2 | 0 | -11 | / | 99*
CCN1/C(=C2/SC(=S)NC2=O)Sc2ccccc21 | 0 | / | -6 | -1 | 2 | 91*
O=C(CSCc1cc(=O)[nH][nH]1)Nc1ccc(F)cc1 | 4 | / | 1 | 18 | -3 | 14
O=C(O)c1ccc(NC(=S)NC(=O)C(c2ccccc2)c2ccccc2)cc1 | 12 | -2 | -6 | 2 | 1 | 12
COc1cc(/C=C2\SC(=S)N(NS(=O)(=O)c3ccccc3)C2=O)cc(OC)c1OC | -11 | -9 | -1 | 16 | -3 | /
CCc1nnc(N/N=C/c2cc(Br)c(O)cc2O)n1N | 9 | -1 | 8 | 63* | 4 | 83*
CC(C)(C)OC1NS(=O)(=O)OCC1NCOC(Cl)(Cl)Cl (stereo unspecified) | 26* | 6 | -2 | 22 | 12 | 11
C[C@]12CC[C@@H]3c4ccc(O)cc4C(=O)C[C@H]3[C@@H]1CC[C@@H]2O | 1 | 7 | 39* | -20 | 4 | 6
Cc1ccn2c(NC3CCCCC3)c(-c3ccc(SC4CCCCC4)cc3)nc2c1 | -72 | / | / | / | 1 | /
COc1ccc(NC(=O)Nc2ccc3c(c2)C(=O)N(C)C[C@H](OC)[C@@H](C)CN[C@@H](C)CO3)cc1 | / | -4 | / | 6 | / | /
Cc1ccc(-c2nc(CS(=O)(=O)CC(=O)NCCCN3CCN(C)CC3)c(C)o2)cc1 | -7 | -3 | / | 4 | 6 | -32
COCCNC(=O)/C(C#N)=C/c1cc(C)n(-c2ccc(C)cc2)c1C | 27* | / | 0 | 28 | ? | 1
O=C1CSC(c2ccccc2)N1c1ccc([N+](=O)[O-])cc1 (stereo unspecified) | -8 | -2 | -2 | -5 | 0 | 99*
COc1cc([N+](=O)[O-])cc(/C=N/NC(=O)Cn2nc(C)cc2C)c1O | -13 | / | 2 | 63* | 0 | 5
SMILES | NRP1-CendR mod | PglD DTNB | PDI turbidity | ARNT-TACC3 inh | ERp5 block | ALR H2O2 inh
O=C(Nc1ccccc1Cl)NC1(C(=O)NCc2cccnc2)CCCCC1 | 25* | -3 | 1 | 1 | -4 | -1
COc1ccc(OC)c(NC(=O)CCN2CCN(c3ccccc3)CC2)c1 | -4 | -2 | -1 | 9 | / | 92*
C[C@@H]1CN([C@@H](C)CO)C(=O)c2cc(NC(=O)Nc3ccc(F)cc3)ccc2O[C@@H](C)CCCCO[C@H]1CN(C)Cc1ccncc1 | / | -1 | / | -4 | / | /
O=C([C@@H]1[C@@H](CO)[C@@H]2Cn3c(cccc3=O)[C@@H]2N1Cc1ccccc1Cl)N1CCCCC1 | / | -1 | / | 29 | 0 | /
CCCNC(=O)C[C@H]1CC[C@H]2[C@H](COc3ccc(NC(=O)c4cc(C)on4)cc3C(=O)N2C)O1 | / | 1 | / | -23 | 5 | /
N#Cc1c(N)oc(-c2ccco2)c1-c1ccco1 | -19 | 2 | 14 | 3 | / | -85
COc1cc(-c2nc(C(=O)NCC3CCCO3)cc3c2[nH]c2ccccc23)cc(OC)c1OC (stereo unspecified) | -6 | 1 | / | -29 | 5 | 99*
COc1cc(Br)cc(CN2CCN(c3ncccn3)CC2)c1O | -7 | -2 | -21 | -5 | 0 | 98*
Cc1ccc(-c2nc(CS(=O)CC(=O)NCCCc3ccccc3)c(C)o2)cc1 (stereo unspecified) | -1 | -6 | 4 | 2 | -10 | 98*
CCOC(=O)CN1C(=O)S/C(=C/c2ccc(N3CCCCC3)o2)C1=O | -131 | -8 | 8 | -2 | / | 17
CSCC[C@@H](C(=O)NCc1cccs1)N1Cc2ccccc2C1=O | 21* | -5 | / | -5 | -1 | -1
CN1C(=O)CC(C(=O)O)SC1=Nc1cc(Cl)c(O)c(Cl)c1 (stereo unspecified) | -11 | 6 | -9 | 11 | / | 99*
CCCCCC(=O)N/N=C/c1cc(Br)c(O)c(OC)c1 | -4 | / | 6 | -1 | 4 | 99*
O=C(CSc1nnc(CN2CCOCC2)n1-c1ccc(Cl)cc1)Nc1cc(Cl)ccc1O | 21* | 7 | 0 | 5 | / | 27
COc1ccc(CC(=O)N2CCN(c3ccc(C4=NNC(=O)CC4C)cc3)CC2)cc1 (stereo unspecified) | -1 | -1 | 3 | -4 | / | 88*
O=C(C1CCCC1)N1CCCC(Nc2ccc(F)cc2)C1 (stereo unspecified) | -2 | -1 | 0 | 1 | 2 | 99*
NC(=O)COC(=O)CSc1ccc2ccccc2c1 | 12 | 6 | 5 | -2 | -2 | 99*
CN1CCN(S(=O)(=O)c2cccc(C(=O)Nc3cc(C(N)=O)cc(C(N)=O)c3)c2)CC1 | -139 | 3 | -4 | 40 | 5 | -8
CCOc1ccc(CNc2ccc3c(c2)nc(C)n3C)cc1 | 10 | -1 | -2 | 3 | / | 96*
Cc1noc(C)c1C(=O)Nc1sc2c(c1C(N)=O)CCCCC2 | 3 | / | -9 | -8 | -7 | 10
COc1ccc(N2CCN(C(=O)c3ccc(Br)cc3)CC2)c([N+](=O)[O-])c1 | 16* | / | -3 | 3 | -4 | 0
O=C(C1CCOCC1)N1CC(=O)N2[C@H](C1)[C@@H](c1ccc(/C=C/c3ccccc3)cc1)[C@@H]2CO | / | / | / | / | -4 | /
